Sfp inh: blocks B. subtilis Sfp PPTase activity. Q9F4F7. 310,000 tested, 3.5% active. AID 1490. Biochemical Sfp PPTase activity, qHTS. Potency, µM, without a hit: largest response in the series, negative = inhibition, actives largely listed as inhibitors;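 note: the enzyme is Sfp with the accession as filed and its product quenches rhodamine fluorescence; potency is the fitted concentration of half-maximal effect; 0% = enzyme reaction without inhibitor and -100% = no enzyme wells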
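With Hepes-Na pH 7.6 buffer containing 10 mM MgCl2, Sfp (15 nM) modified BHQ-2-YbbR (12.5 uM) using rhodamine-CoA (5 uM). Two reads 30 minutes apart at 525/598 nm yielded each well's rate.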
KDM4E inh: JMJD2E (human) inhibition. B2RXH2. JMJD2E catalytic domain, FDH-coupled NADH fluorescence (FDH is formaldehyde dehydrogenase). Potency, µM (top dose mostly 57.1 µM), inactives show at the highest dose activity change, negative = inhibition, actives largely listed as inhibitors. 230,000 tested, 1.6% active. AID 2147; active = well fitted inhibition curve with a large enough effect, not every such curve was filed as active; inconclusive = small, poorly fitted or top-dose-only effect, or another doubt; inactive = no such curve, though single readings can be large or run the other way;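 note: potency is the fitted concentration of half-maximal effect; 0% = wells with enzyme and -100% = buffer wells without enzyme; nearly all actives have a fitted effect of over 50% in size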
Target sequence (B2RXH2 1-337 limits assumed): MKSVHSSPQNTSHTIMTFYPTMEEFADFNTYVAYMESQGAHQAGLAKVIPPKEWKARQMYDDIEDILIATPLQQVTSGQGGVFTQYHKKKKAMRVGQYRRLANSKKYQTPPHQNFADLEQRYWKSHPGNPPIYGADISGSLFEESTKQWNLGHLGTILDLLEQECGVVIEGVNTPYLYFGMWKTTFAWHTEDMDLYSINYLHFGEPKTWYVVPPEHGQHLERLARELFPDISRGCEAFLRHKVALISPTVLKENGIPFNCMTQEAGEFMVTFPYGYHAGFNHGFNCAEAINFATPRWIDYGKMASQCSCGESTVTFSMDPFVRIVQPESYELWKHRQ
FBPA coupling cs: coupling enzyme interference in Giardia aldolase counter-screen; coupling enzyme system counterscreen, AmpLite Red fluorescence; activity change, negative = inhibition, % at 58.2 µM, hits read low; 290,000 tested, 0.67% active; in the data active = activity change below about -30%
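First, compound is pin-transferred into glyceraldehyde-3-phosphate coupling-enzyme reagent at 57.5 uM final and held 10 min at RT. Next, substrate, coupling system and AmpLite Red are added. After 20 min RT, fluorescence (525/598 nm) is read.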
Tau fluor counter: counter-screen for tau fibril formation inhibitors; tau K18 P301L Alexa594 fluorescence, heparin fibrillization; Potency, µM (titrated, usually from 57.7 µM), inactives show at the top dose activity change, negative = decrease; 280,000 tested, 0.93% active; AID 1463; note: potency is the fitted concentration of half-maximal effect; nearly all actives have a fitted effect of over 55% in size
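Human tau K18 P301L (15 uM unlabeled, 0.24 uM Alexa 594-labeled) in 100 mM sodium acetate pH 7 with 20 uM heparin, 6 hr at 37 C. ThT 30 uM added, 1 hr ambient; Alexa 594 FP and total fluorescence read at 555/632 nm.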
Tau fibril ThT: blocks human tau fibril formation measured by thioflavin T; P10636; recombinant tau K18 P301L (four-repeat tau fragment), heparin-induced fibrillization, ThT fluorescence; Potency, µM (top dose mostly 57.4 µM), without a hit: at the top dose activity, negative = inhibition, most hits filed as inhibitors; 270,000 tested, 2.1% active; note: potency is the fitted concentration of half-maximal effect; nearly all actives have a fitted effect of over 55% in size
Target sequence (P10636 561-689 P618L limits assumed): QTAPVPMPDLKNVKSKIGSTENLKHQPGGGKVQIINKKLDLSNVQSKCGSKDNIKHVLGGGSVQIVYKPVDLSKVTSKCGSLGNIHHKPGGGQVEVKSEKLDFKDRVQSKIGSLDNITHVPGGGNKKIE
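K18 P301L tau (15 uM + 0.24 uM Alexa 594-tagged), heparin 20 uM, NaOAc pH 7, 6 h 37 C; ThT 30 uM, 1 h RT, ex 450/em 510 nm.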
Tau fibril FP: tau fibrillization inhibition (FP); K18 P301L tau heparin fibrillization, Alexa594 FP, 6 h; Potency, µM (doses to about 57.7 µM), for the others: top-dose activity, negative = inhibition, actives largely listed as inhibitors; P10636; 280,000 tested, 0.39% active; note: potency is the fitted concentration of half-maximal effect; nearly all actives have a fitted effect of over 55% in size
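Steps: dispense K18 P301L tau (15 uM plus 0.24 uM Alexa 594 tracer, final) in pH 7 sodium acetate; add compound; add heparin (20 uM final); incubate 6 hr, 37 C; add ThT (30 uM final); after 1 hr ambient, read FP.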
Numbers without * were called inactive; ? = inconclusive; . = no result given; [ ] = remark or other dose. Most compounds without a hit are left out; they make up all but 5.3% or so of the library. Unless noted, calls come from the whole dose curve; as a rule, active = well fitted curve in the direction sought with a large enough effect; inconclusive = small, poorly fitted or top-dose-only effect, or another doubt; inactive = no such curve, though single readings can be large; an effect the other way counts as inactive or inconclusive. Unless noted, % is set by controls: 0 for no effect and ±100 for the full control effect.

SMILES	Sfp inh	KDM4E inh	FBPA coupling cs	Tau fluor counter	Tau fibril ThT	Tau fibril FP
Cc1ccc(NC(=O)c2c(NC(=O)c3ccco3)sc3c2CCC(C(C)(C)C)C3)c(C)c1 (stereo not given)	.	.	.	-8.6%	0.5%	-10.9%
Cc1ccc(-c2nn3c(C)nnc3s2)cc1NC(=O)c1ccc(-c2cccc(Cl)c2)o1	22.4µM*	-16.1%	2.1	-7.9%	?	-2.7%
Cc1cc(=O)[nH]c(SCC(=O)Nc2ccccc2C#N)c1C#N	31.6µM*	-14.6%	12.2	-8.0%	-14.1%	-0.1%
CCOc1ccc(NC(=O)CCc2nnc3n(C)c(=O)c4sccc4n23)cc1	.	.	.	-16.3%	?	3.6%
CCC(C)(C)C1CCC(=NNc2nc3ccccc3[nH]2)CC1 (stereo not given)	-39.3%	-12.4%	-3.2	?	15.8µM*	?
O=C(CNC(=O)c1ccccc1F)N/N=C/c1cc(Br)ccc1OC(=O)/C=C/c1ccco1	-5.5%	?	-5.7	-25.7%	-14.2%	8.5%
Cc1ccc(CNC(=O)C(C)n2c(=O)cc(-c3ccccc3)c3c(C)nn(C)c32)cc1 (stereo not given)	.	.	.	-0.2%	-8.7%	4.1%
COc1cccc(-c2csc(N3CCN(C(=S)Nc4ccccc4)CC3)n2)c1	0.6%	-2.1%	-0.4	-29.1%	-7.8%	-7.9%
COc1ccc(-c2nc(SCC(=O)NC3CCCC3)c(-c3ccc(F)cc3)[nH]2)cc1	.	.	.	14.1µM*[quencher]	?	8.5%
O=C(Nn1c(O)c(C=C2N=c3ccccc3=N2)sc1=S)c1ccccc1Cl	-12.8%	0.3%	-3.2	17.8µM*[quencher]	11.2µM*	?
COc1ccc(C2(CNC(=O)C(=O)Nc3ccc(C)c(Cl)c3)CCCC2)cc1OC	.	.	.	-8.6%	-4.4%	4.1%
O=C(N/N=C/c1c[nH]c2ccccc12)c1[nH]c2ccc(Br)cc2c1-c1ccccc1	33.4%	9.5%	2.4	3.98µM*[quencher]	?	-12.8%
CC1(C)Cc2ccccc2C(NNC(=O)c2ccccn2)=N1	9.1%	25.1µM*	-2.5	-3.0%	-1.2%	4.2%
O=S(=O)(c1ccccc1)N1CCC2(CCN(c3cccc(-c4ccccc4)c3)CC2)CC1	1.5%	.	0.4	.	.	.
N#C/C(=C\Nc1ccccc1O)c1nc2ccccc2o1	?	0.2%	-4.6	17.8µM*[quencher]	?	?
O=C(c1ccc(Br)o1)N1N=C(c2ccc(Cl)cc2)CC1c1ccco1 (stereo not given)	39.8µM*	.	.	.	.	.
O=C(O)c1cc(-c2ccccc2)nn1Cc1ccccc1	.	.	.	1.8%	0.4%	8.0%
Cc1cccc(NCc2ccc(O)c3ncccc23)c1C	27.0%	-14.3%	-2.8	-22.3%	?	5.1%
COc1cc(OC)cc(-n2c(=O)c3ccccc3n(CC(=O)NCCc3ccc(OC)c(OC)c3)c2=O)c1	.	.	.	-17.3%	-15.9%	-15.3%
CC(C)[C@H]1CN=C2N(C[C@H](C)NC(=O)CCC3CCCCC3)[C@H](Cc3ccc(O)cc3)CN21	50.1µM*	-6.7%	0.2	-5.3%	-7.5%	-2.1%
COc1ccc(C2=C(N3CCN(c4cccc(C)c4C)CC3)c3ccccc3C2=O)cc1	.	.	.	?	?	12.9%
O=C(CCNS(=O)(=O)c1ccc(Br)s1)Nc1ccc(Br)cc1	.	.	.	?	-6.9%	?
CCCC(=O)Nc1nc(C)c(-c2csc(Nc3ccccc3C)n2)s1	20µM*	-8.6%	-6.1	-26.3%	?	?
O=C1/C(=C/c2ccco2)SC(=S)N1C1CCS(=O)(=O)C1 (stereo not given)	17.0%	1.0%	-45.1*	?	28.2µM*	?
COc1ccccc1-n1c(-c2cn(C)nc2C)n[nH]c1=S	56.2µM*	1.0%	5.4	-4.7%	-7.0%	-4.1%
SMILES	Sfp inh	KDM4E inh	FBPA coupling cs	Tau fluor counter	Tau fibril ThT	Tau fibril FP
Cc1ccc(Nc2cc(C)nc(-c3ccccc3O)n2)cc1	12.4%	?	-1.8	8.91µM*[quencher]	?	?
CC(=O)N1CCc2cc(C(=O)CN3CCN(c4ccccc4F)CC3)ccc21	50.1µM*	?	-0.4	-14.9%	?	-7.5%
COc1ccc(-c2[nH]c(-c3ccccc3)nc2SCC(=O)NC2CCCC2)cc1	-1.0%	?	-4.1	25.1µM*[quencher]	?	?
O=C(CN1C(=O)/C(=C\c2ccco2)SC1=S)Nc1ccc(O)cc1C(=O)O	56.2µM*	.	.	.	.	.
Cc1ccc(NC(=S)NNC(=S)Nc2ccc(C)cc2C)cc1	12.6µM*	-8.2%	-2.7	-0.4%	2.4%	1.4%
COc1ccc(-c2nc3c(c4c2C[C@H](c2ccccc2)OC4)CN(C(=O)NCCc2c[nH]c4ccccc24)CC3)c(C)c1	16.1%	2.8%[11.4 µM]	1.5	-7.1%[11.6 µM]	-2.6%[11.5 µM]	-7.3%[11.6 µM]
CC(=O)Nc1ccc(-c2csc(NC(=O)Cc3ccccc3F)n2)cc1	2.7%	.	-9.6	.	.	.
Cc1cccc(N2C(=O)CS(=O)(=O)C23C(=O)N(Cc2c(F)cccc2Cl)c2ccccc23)c1 (stereo not given)	.	.	.	-17.0%	-8.2%	-9.5%
Cc1cccc(NC(=S)Nc2cccc(C)n2)n1	18.7%	-1.9%	1.2	-6.5%	-1.8%	-11.7%
CC1=CC2C(C)(C)CC(=O)C[C@]2(C)CC1COc1ccc2c(c1)CC(=O)C=C2 (stereo not given in full)	-11.2%	?	0.1	-19.3%	-18.0%	5.6%
Cc1ccccc1NCC(=O)N=Nc1c(O)[nH]c2ccc([N+](=O)[O-])cc12	6.2%	-2.7%	-4.1	17.8µM*[quencher]	?	6.3%
O=c1cc[nH]c(=O)[nH]1	21.3%	.	.	.	.	.
Cc1ccc(C)c(N2CCN(c3nc4ccccc4c(=O)n3-c3ccc(Cl)cc3)CC2)c1	.	.	.	-1.5%	-5.9%	-11.3%
CCCS(=O)(=O)c1c(S(=O)(=O)CCC)c2c(N)cccn2c1C(=O)OC	28.2µM*	?	-11.8	-8.5%	-9.8%	-7.1%
O=C(c1ccc(Cl)nc1)c1cccs1	-1.3%	-5.5%	5.4	-2.4%	-2.1%	-0.5%
C/C=C\C=C/C(=O)Nc1cccc(C2=NOC3(C2)C[C@@H](C(N)=O)N(C(=O)CCCCC)C3)c1 (stereo not given in full)	25.1µM*	4.8%	-0.9	20.1%	3.8%	3.6%
Cc1nc2cc(CO)ccc2s1	9.9%	8.6%	4.6	6.9%	3.2%	-0.4%
COC(=O)C(C(=O)OC)[C@@H]1c2ccccc2[C@H]2C(=C[C@@H](C)[C@H]3C(=O)N(c4ccccc4)C(=O)[C@H]32)N1C(=O)OC	-2.7%	8.9%[11.4 µM]	0.0	-3.3%[11.6 µM]	5.2%[11.5 µM]	4.2%[11.6 µM]
CN(C)c1ccc(C(=O)/C=C/c2ccco2)cc1	50.1µM*	?	-2.0	-26.1%	10µM*	-5.5%
